The source made the active and inactive calls.
Target: NADPH oxidase 4 (Homo sapiens) (UniProt Q9NPH5)
Test: compounds shifting NOX4 Amplex Red fluorescence – cell-based, HEK293-NOX4, tetracycline-induced, NOX inhibitor project, primary screen (AID 1160)
Settings: HEK293-NOX4, Amplex Red H2O2 fluorescence, 45 min; higher = more signal, called active from +8 up or from −8 down

Chain of NADPH oxidase 4 (Homo sapiens) (Q9NPH5 whole entry, looked up): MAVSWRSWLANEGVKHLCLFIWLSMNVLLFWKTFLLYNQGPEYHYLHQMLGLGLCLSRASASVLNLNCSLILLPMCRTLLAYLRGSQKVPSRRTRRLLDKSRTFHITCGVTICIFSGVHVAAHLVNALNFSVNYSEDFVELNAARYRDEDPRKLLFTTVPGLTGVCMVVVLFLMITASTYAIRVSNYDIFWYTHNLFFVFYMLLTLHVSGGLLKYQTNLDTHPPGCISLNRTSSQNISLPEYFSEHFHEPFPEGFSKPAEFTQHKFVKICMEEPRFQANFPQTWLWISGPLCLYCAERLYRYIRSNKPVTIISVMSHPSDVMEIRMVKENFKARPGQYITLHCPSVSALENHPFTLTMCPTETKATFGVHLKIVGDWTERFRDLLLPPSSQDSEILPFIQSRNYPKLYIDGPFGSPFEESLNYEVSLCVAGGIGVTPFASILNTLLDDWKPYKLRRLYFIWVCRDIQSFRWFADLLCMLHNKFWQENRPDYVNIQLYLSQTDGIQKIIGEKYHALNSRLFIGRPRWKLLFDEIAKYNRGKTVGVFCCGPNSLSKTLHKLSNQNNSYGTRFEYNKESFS

| Structure (SMILES) | z-score |
| --- | --- |
| C=CCC1=C[C@H]2[C@H]([C@@H]3C=C[C@]2(CC=C)C(=O)[C@]32CO2)[C@@]2(CO2)C1=O | 0.0495 (inactive) |
| Cc1ccc(S[C@]2(C(=O)O)CC(=O)N(Cc3ccccc3)[C@@H]2c2ccc(CO)cc2)cc1 | -0.197 (inactive) |
| CCCNC(=O)[C@@H]1c2ccccc2C(=O)N(Cc2cc(F)cc(C(F)(F)F)c2)[C@H]1c1ccc(CO)cc1 | 0.609 (inactive) |
| O=C1c2ccccc2[C@](Cc2ccccc2I)(C(=O)O)[C@H](c2ccc(CO)cc2)N1C1CCCCC1 | -0.737 (inactive) |
| [N-]=[N+]=NCc1ccccc1C[C@]1(C(N)=O)N=C(c2ccc(OCCCO)cc2)O[C@H]1c1ccccc1CN=[N+]=[N-] | 0.885 (inactive) |
| CO[C@H]1COC(=O)[C@H](C)NC(=O)CC=C[C@@H](C)[C@H](NS(=O)(=O)c2ccc(C)cc2)COC(=O)[C@@H](OCc2ccccc2)C=C[C@@H]1C | 0.815 (inactive) |
| COC(=O)c1c(CC[C@@H](CO)NC(=O)N[C@H](Cn2cc(-c3cncn3C)nn2)C(C)C)oc(C(C)=O)c1C(=O)OC | 0.591 (inactive) |
| C=C(COC)/C(=C/C[C@@H](OC(C)=O)c1cccc(OCCO)c1)c1cc(C(=O)OC)ccc1OC | 1.28 (inactive) |
| CC(C)[Si]1(C(C)C)O[C@@H](c2ccccc2)c2cc(C3CC3)nc(-c3ccc(Oc4ccccc4)cc3)c21 | 0.86 (inactive) |

Target: NADPH oxidase 5 (Homo sapiens) (UniProt Q96PH1)
Test: compounds shifting NOX5 Amplex Red fluorescence – cell-based, HEK293-NOX5, NOX inhibitor project, primary screen (AID 1161)
Settings: HEK293-NOX5, ionomycin, 45 min, higher = more signal

Chain of NADPH oxidase 5 (Homo sapiens) (Q96PH1 whole entry, looked up): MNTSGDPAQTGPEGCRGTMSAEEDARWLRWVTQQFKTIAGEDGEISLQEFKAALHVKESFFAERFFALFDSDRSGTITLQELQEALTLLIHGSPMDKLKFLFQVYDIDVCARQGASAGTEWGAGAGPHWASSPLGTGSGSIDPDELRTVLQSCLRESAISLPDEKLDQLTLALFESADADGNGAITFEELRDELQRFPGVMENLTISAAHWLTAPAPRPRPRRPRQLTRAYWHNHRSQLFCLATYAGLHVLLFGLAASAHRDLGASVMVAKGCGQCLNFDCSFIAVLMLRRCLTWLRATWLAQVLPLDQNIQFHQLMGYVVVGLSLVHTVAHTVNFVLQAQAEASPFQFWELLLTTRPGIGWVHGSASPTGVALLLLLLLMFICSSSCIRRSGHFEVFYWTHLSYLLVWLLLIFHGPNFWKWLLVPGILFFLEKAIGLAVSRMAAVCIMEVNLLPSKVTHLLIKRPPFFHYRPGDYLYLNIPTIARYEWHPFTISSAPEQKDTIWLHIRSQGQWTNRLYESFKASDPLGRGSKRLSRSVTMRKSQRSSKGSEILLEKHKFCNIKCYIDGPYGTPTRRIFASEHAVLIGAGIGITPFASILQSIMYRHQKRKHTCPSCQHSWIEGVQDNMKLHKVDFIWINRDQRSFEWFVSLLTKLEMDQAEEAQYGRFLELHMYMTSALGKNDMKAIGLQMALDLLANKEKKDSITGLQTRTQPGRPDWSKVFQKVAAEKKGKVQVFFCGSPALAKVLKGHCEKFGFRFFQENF

| Structure (SMILES) | z-score |
| --- | --- |
| C=CCOC(=O)[C@@H]1[C@H]2C(=O)O[C@H](c3ccccc3)[C@H](c3ccccc3)N2[C@H](c2ccc(OCCOC(=O)[C@H]3C[C@H]4C(=O)N5CCC[C@H]5C(=O)N4[C@H]3c3ccc(O)cc3)cc2)[C@@]12C(=O)Nc1ccccc12 | 2.16 |
| C[C@@H]1CC[C@H]2C(=O)N3[C@@H](CC[C@@H](C)[C@@H]3c3cccc(N4CCOCC4)c3)C(=O)N2[C@H]1c1cccc(N2CCOCC2)c1 | 0.125 |
| COc1ccc(-c2ccccc2[C@@H]2N[C@H](C(=O)O)CC[C@H]2C)cc1 | -0.431 |
| CN1CCC(CCCO)=CC1C1CC1 (stereo not drawn) | 0.0296 |
| C=CCC(OC(C)=O)[C@@H]1[C@@H](N(Cc2cc3ccccc3o2)C(=O)c2ccc(C)cc2)c2cc(OCCCO)ccc2N1C(=O)c1ccc2ccccc2n1 (stereo partly drawn) | 1.51 |
| C[C@H]1COC(=O)[C@H](Cc2ccccc2)NC(=O)[C@@H](C)COC(=O)[C@H](Cc2ccccc2)NC1=O | 0.253 |
| CCN1C(C)=C(C(=O)OC)[C@@H](c2ccccc2)N2C(=O)[C@@]3(C(=O)OC)O[C@@]12[C@@H]1C(=O)N(c2ccccc2)C(=O)[C@@H]13 | -0.283 |
| CCCC/C=C/[C@H]([C@@H](O)Cc1ccccc1)N(CC#Cc1ccccc1)Cc1ccccc1Br | -0.622 |
| Cc1ccc(S[C@]2(C(=O)NCCCN(C)C)CC(=O)N(C3CCCCC3)[C@@H]2c2ccc(CO)cc2I)cc1 | 0.549 |
| CO[C@@H]1COC(=O)[C@H](C)NC(=O)CC=C[C@@H](C)[C@H](NS(=O)(=O)c2ccc(C)cc2)COC(=O)CC=C[C@@H]1C | 0.661 |
| C=CCNC(=O)[C@H]1[C@@H]2C(=O)O[C@@H](c3ccccc3)[C@@H](c3ccccc3)N2[C@@H](c2ccccc2OCCO)[C@]12C(=O)N(C(=O)OCCOC)c1ccc(C#CCC(C(=O)OC)C(=O)OC)cc12 | 0.521 |
| CC(=O)NCCCC[C@@H]1NC(=O)[C@@H]2C[C@H](C(=O)NCCCCCCN(C)C)[C@H](c3ccc(O)cc3)N2C1=O | 0.253 |
| O=C(NCC(O)CO)[C@]1(Cc2ccccc2)N=C(c2ccc(OCCCO)cc2)O[C@@H]1c1ccccc1 (stereo partly drawn) | 1.7 |
| C[C@H]1NC(=O)[C@@H](C)NC(=O)[C@@]23C(=O)N[C@@H](Cc4ccccc4)C2[C@H](C)[C@@]2(C)O[C@H]2C3/C=C/C/C=C\CNC1=O (stereo partly drawn) | 0.442 |
| CC(C)N1CC=CC23O[C@@H]4/C=C\CCCOC(=O)C4[C@H]2C(=O)N(CCO)[C@@H]3C1=O (stereo partly drawn) | 1.84 |
| C=CC[C@]1(C(=O)O)N=C(c2ccc(OCCCO)cc2)O[C@H]1c1ccccc1 | 1.22 |
| CC(C)CNC(=O)[C@@]1(C)c2ccccc2C(=O)N(Cc2ccc(OC(F)(F)F)cc2)[C@H]1c1ccc(CO)cc1 | 1.01 |
| CO[C@H]1COC(=O)[C@H](Cc2ccccc2)NC(=O)CC=C[C@@H](C)[C@H](OC)COC(=O)CC=C[C@@H]1C | 0.784 |
| C=C(COC)/C(=C/C[C@@H](OC(=O)c1ccncc1)c1ccc(OCCO)cc1)c1cc(C(=O)OC)ccc1OC | -0.63 |
